Test results as given in PubChem BioAssay (NCI).
The panel holds about 83,000 compounds, 20% with a hit somewhere; the sample as a whole holds those more often.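 Treatment: one concentration, 48 hours, 96-well format. Scoring: percent growth, with anything below 10 considered active.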 Values without a mark were called inactive. Active and inactive are the calls of the source.

Key:
Assay in all cases: NCI-60 one-dose screen, 48 h (100 = growth as untreated, 0 = no growth, -100 = all killed)
Conditions in all cases: 10 µM unless noted
HCT-15 colon = system: HCT-15 colon
HT29 colon = system: HT29 colon
SNB-75 CNS = system: SNB-75 CNS
SNB-19 CNS = system: SNB-19 CNS
U251 CNS = system: U251 CNS
SK-MEL-5 melanoma = system: SK-MEL-5 melanoma
UACC-62 melanoma = system: UACC-62 melanoma
SK-MEL-28 melanoma = system: SK-MEL-28 melanoma
PC-3 prostate = system: PC-3 prostate
LOX IMVI melanoma = system: LOX IMVI melanoma

Structure (SMILES)	growth (HCT-15 colon)	growth (HT29 colon)	growth (SNB-75 CNS)	growth (SNB-19 CNS)	growth (U251 CNS)	growth (SK-MEL-5 melanoma)	growth (UACC-62 melanoma)	growth (SK-MEL-28 melanoma)	growth (PC-3 prostate) [%]	growth (LOX IMVI melanoma)
CC(=O)O[C@H](C[C@H](C(C)C)N(C)C(=O)[C@@H](NC(=O)[C@H]1CCCCN1C)C(C)C)c1nc(C(=O)N[C@@H](Cc2ccccc2)C[C@H](C)C(=O)O)c(CCOCc2ccccc2)s1	6.72% (active)	-4.51% (active)	0.84% (active)	16%	11.5%	-40.5% (active)	27.1%	42%		
Nc1ccc(OCCNS(=O)(=O)c2cccc(S(=O)(=O)F)c2)c(Cl)c1	93.4%	106%	50.5%	96.6%		97.1%	93.2%	88.8%	97.6	94.2%
COC(=O)[C@]12CCC(C)(C)C[C@H]1[C@H]1C(=O)C[C@@H]3[C@@]4(C)C[C@@]5(CC(C)(C)[C@@H]4CC[C@@]3(C)[C@]1(C)CC2)OO[C@@](C)(C(F)(F)F)O5	95.3%	102%	74.9%	91.7%		99.5%	84.3%	107%	86.7	95.7%
N#C[Se]Cc1cc(-c2ccccc2)n(-c2ccc(S(N)(=O)=O)cc2)n1	4.73% (active)	-27% (active)	-38.3% (active)	-100% (active)	-61.2% (active)	-76.6% (active)	-9.79% (active)	-58.8% (active)		-69.4% (active)
C/C(=C\c1ccn(-c2ccccc2N)n1)[C@@H]1C[C@@H]2O[C@]2(C)CCC[C@H](C)[C@H](O)[C@@H](C)C(=O)C(C)(C)[C@@H](O)CC(=O)O1	16.6%	15.1%	-4.54% (active)	29.1%	27.2%	12.2%	19.9%	58.8%		28.5%
CCCCCCCCCCCCNC(c1ccccc1)C(O)c1ccccc1 (centres undefined)	66.6%	52%	106%	87.4%	32%	96.7%	96.7%	97.4%		49.8%
Cc1ccc(C(=O)NCCCOc2ccc(N)cc2Cl)cc1S(=O)(=O)F	89.4%	101%	75.1%	95.1%		97.2%	100%	104%	105	85.5%
CN(CCCCN(C)CCOS(C)(=O)=O)CCOS(C)(=O)=O	89.4%	86.9%	88.5%	94.7%	71.8%	84.4%	56.1%	95.1%		58%
C[C@]12CCc3sc(-c4cccc(F)c4)nc3C1=CC[C@@H]1[C@@H]2CC[C@]2(C)C(=O)CC[C@@H]12	-38.2% (active)	5.21% (active)	44.6%	60%	18.8%	61.5%	34.9%	48%		1.34% (active)
C/C(=C\c1ccn(-c2ccc(N)c(F)c2)n1)[C@@H]1C[C@@H]2O[C@]2(C)CCC[C@H](C)[C@H](O)[C@@H](C)C(=O)C(C)(C)[C@@H](O)CC(=O)O1	11.4%	14.9%	-16.9% (active)	38.4%	24%	14.7%	21.7%	58.3%		32.4%
